Hits are enriched below; roughly 1.2% of the tested compounds scored in any of these assays.
GSH bead fluor – GSH bead compound fluorescence profile. GSH beads flow cytometry, compound fluorescence 488/530 nm; hits give high values. fluorescence (KMESF) at 10 µM. 190,000 tested, 0.25% active; in the data active = fluorescence above about 89;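 note: glutathione beads carrying GST-tagged Bcl family fusion proteins plus one bare bead set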
RGS7-Gao reg – modulates binding of RGS7 to human Galphao; P09471; Multiplexed bead flow cytometry; actives lie on both sides; binding response (% of control), % at 10 µM; 220,000 tested, 0.35% active; in the data active = binding response below about 49% or above about 150%; inconclusive = no clear call, values can overlap the other calls; inactive = in between;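 note: fluorescent Galphao held in activated GDP-AlF4 state binding bead-coupled RGS7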
Target sequence (P09471 whole entry, looked up): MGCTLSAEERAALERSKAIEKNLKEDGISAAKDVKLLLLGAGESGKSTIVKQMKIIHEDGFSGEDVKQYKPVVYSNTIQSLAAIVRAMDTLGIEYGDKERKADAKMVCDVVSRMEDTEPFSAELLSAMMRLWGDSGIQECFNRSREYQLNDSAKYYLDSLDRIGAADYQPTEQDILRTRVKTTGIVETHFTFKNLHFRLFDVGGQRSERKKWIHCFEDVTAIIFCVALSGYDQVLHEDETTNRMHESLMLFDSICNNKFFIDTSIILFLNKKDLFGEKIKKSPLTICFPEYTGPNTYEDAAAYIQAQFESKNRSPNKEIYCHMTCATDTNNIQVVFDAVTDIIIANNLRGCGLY
RGS16-Gao – regulators of human RGS16-Galphao interaction | O15492+P09471 | bead-based flow cytometry RGS16-Galphao binding, fluorescence; actives lie on both sides | binding response (% of control), % at 10 µM | 220,000 tested, 0.38% active; call rule not given here;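 note: Galphao activated by GDP with aluminum fluoride before binding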
Target sequence (O15492 whole entry, looked up): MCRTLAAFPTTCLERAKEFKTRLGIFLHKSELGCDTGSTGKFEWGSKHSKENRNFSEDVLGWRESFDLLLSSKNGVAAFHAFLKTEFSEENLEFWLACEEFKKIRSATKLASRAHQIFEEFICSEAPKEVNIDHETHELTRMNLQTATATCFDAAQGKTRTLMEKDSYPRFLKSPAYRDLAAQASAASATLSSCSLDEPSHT
Target sequence (P09471 whole entry, looked up): as the sequence (P09471 whole entry, looked up) above
RGS8-Gao – modulates binding of RGS8 to human Galphao. 220,000 tested, 0.34% active. response (percent of control binding), % at 10 µM. multiplexed bead flow cytometry; actives lie on both sides. P09471. AID 1423; in the data active = response below about 60% or above about 140%; inactive = in between;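 note: Galphao activated as the GDP aluminium fluoride complex binding bead-coupled RGS8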
RGS4-Gao reg – modulates binding of RGS4 to human Galphao | binding response (% of control), % at 10 µM | 220,000 tested, 0.33% active | Multiplexed bead flow cytometry; actives lie on both sides; in the data active = binding response below about 49% or above about 150%; inactive = in between;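 note: fluorescent Galphao activated with aluminum fluoride binding bead-coupled RGS4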
Avidin bead fluor – compound fluoresces at 488/530 nm on avidin beads. fluorescence (KMESF) at 10 µM. compound fluorescence 488/530 nm, flow cytometry; hits give high values. 220,000 tested, 0.38% active; in the data active = fluorescence above about 47
Large screens that a line does not name were inactive; [ ] = another dose, or the depositor's remark.

Cc1cccc(C)c1NC(=O)COc1cccc(/C=N/NC(=O)C(=O)NCc2ccccc2)c1	Avidin bead fluor 57
Cc1nn(-c2ccccc2)c(N)c1Sc1ccccc1[N+](=O)[O-]	none
CC(C)NC(=O)C(=O)NNC(=O)C12CC3CC(CC(C3)C1)C2	GSH bead fluor 109
CCOc1c(Br)cc(/C=C2/SC(=O)N(CC(=O)N3CCCC3)C2=O)cc1OC	none
COC(=O)COc1ccc(S(=O)(=O)Nc2ccccc2C(=O)OC)cc1	Avidin bead fluor 63
CCOC(=O)COc1c(Br)cc(/C=C2\SC(=O)N(CC(=O)N3CCCC3)C2=O)cc1OC	Avidin bead fluor 80
CC(=O)c1ccc(NS(=O)(=O)c2c(C)cc(C)cc2C)cc1	none
Cc1ccc(CNC(=O)COC(=O)c2cnc(C)cn2)cc1	RGS7-Gao reg inconclusive
CCC1(CC)Cc2ccccc2C(N)=C1C#N	Avidin bead fluor 63
CCOc1ccc(NC(=S)N2CCn3c(nc4ccccc43)C2)cc1	RGS7-Gao reg inconclusive
COc1ccc(NC(=S)N(CCN(C)C)C(C)c2ccco2)cc1Cl (configuration not stated)	GSH bead fluor 152
O=C(Cc1ccccc1[N+](=O)[O-])NCc1ccc(Cl)cc1	RGS7-Gao reg 176[activator], RGS4-Gao reg 213[activator], Avidin bead fluor 119
CN1CCC(N(C)C(=O)c2sc3cc(F)ccc3c2Cl)CC1	RGS7-Gao reg inconclusive, Avidin bead fluor 136
Cc1ccc(OCC(=O)Nc2ccccc2F)cc1C	none
O=C(COC(=O)/C=C/c1ccc(F)cc1)Nc1ccccc1-c1ccccc1	none
O=C(OCCCCN1C(=O)c2ccccc2C1=O)c1ccc(S(=O)(=O)N2CCCC2)cc1	GSH bead fluor 266
CCOc1ccc(CC(=O)NNC(=S)NC2CCCCC2)cc1OCC	GSH bead fluor 128
Cc1nnc(SCc2cccc3ccccc23)s1	RGS7-Gao reg inconclusive (no result: GSH bead fluor)
O=C1CN(C(=O)c2ccccn2)c2ccccc2N1	GSH bead fluor 229
Cc1nc(C(=O)O)nn1-c1cc(Cl)ccc1Cl	none
CCOc1ccc(N2C(=O)CC(SCCN)C2=O)cc1 (configuration not stated)	GSH bead fluor 267
CC(=O)c1cccc(NC(=O)CN(C)Cc2ccc(OC(F)F)cc2)c1	RGS7-Gao reg inconclusive (no result: GSH bead fluor)
N#Cc1ccc(-c2csc(NC(=O)c3ccc(S(=O)(=O)N4CCc5ccccc5C4)cc3)n2)cc1	none
Cc1ccc(C(O)CSc2nnc(-c3ccc4ccccc4c3)n2C)cc1 (configuration not stated)	RGS7-Gao reg inconclusive (no result: GSH bead fluor)
COc1ccc(CCNC(=O)c2cc3c(=O)n(C)c4ccccc4c3n2C)c(OC)c1	RGS7-Gao reg inconclusive (no result: GSH bead fluor)
Cc1cc(C)nc(/N=C(\NC(=O)C(C)(C)C)Nc2ccc(F)cc2)n1	RGS7-Gao reg inconclusive (no result: GSH bead fluor)
O=C(C(Cc1ccccc1)n1cccc1)N1CCCCC1 (configuration not stated)	none
O=C(NCCN1CCOCC1)c1cc2sccc2n1Cc1ccc(Cl)cc1	Avidin bead fluor 52
COc1ccccc1N1CCN(C(=O)CN(c2ccc(C)c(C)c2)S(C)(=O)=O)CC1	GSH bead fluor 268
CC(Sc1nnc(Cc2cccs2)n1C1CCCCC1)C(=O)N1CCc2ccccc21 (configuration not stated)	Avidin bead fluor 48
C=CCn1c(C)cc(C(=O)COC(=O)/C=C/c2cccc(OC)c2)c1C	none
Cc1ccc(S(=O)(=O)Nc2ccc3nc(N)sc3c2)cc1	Avidin bead fluor 49
CCOc1ccc(NC(=S)Nc2ccc(OCC)cc2)cc1	none
O=C(Nc1cccc([N+](=O)[O-])c1)Nc1cccc([N+](=O)[O-])c1	none
C=CCn1c(O)c(N=Nc2nc3ccccc3c(=O)n2-c2ccccc2)c2ccccc21	none
CCCOC(=O)c1ccc(NC(=O)COC)cc1	none
N#Cc1c(-c2ccccc2)c(-c2ccccc2)nn(CC(=O)NNC(=O)Nc2ccc(Cl)c(Cl)c2)c1=O	none
CCOC(=O)c1ccccc1NC(=O)Cn1cnc2c1c(=O)n(C)c(=O)n2C	RGS7-Gao reg -8.2, RGS16-Gao -15, RGS8-Gao 7.8, RGS4-Gao reg -24
COc1ccc(Cl)cc1N1C(=O)CC(N2CCc3ccccc32)C1=O (configuration not stated)	GSH bead fluor 264
C=CCc1cc(Cl)ccc1OCCOCCN(C)C	RGS7-Gao reg inconclusive
CN1CCC=C(C(=O)N2c3ccccc3Sc3ccc(Cl)cc32)C1	RGS7-Gao reg inconclusive (no result: GSH bead fluor)
CS/C(N)=N/S(=O)(=O)c1ccc(NC(C)=O)cc1	RGS7-Gao reg inconclusive, Avidin bead fluor 75 (no result: GSH bead fluor)
Cc1cc(C)n2nc(C(=O)NNC(=O)c3ccccc3)nc2n1	none
O=C(Nc1cccc2ccccc12)NC1CCS(=O)(=O)C1 (configuration not stated)	Avidin bead fluor 58
Cc1cccc(NC(=O)CCN2CCOCC2)c1	none
CC(C)=CC(=O)OCC(=O)Nc1nc(C)c(Cl)cc1Cl	GSH bead fluor 273
C=CCn1c(-c2ccc(C)cc2)nc2ccccc21	Avidin bead fluor 47
CCc1ccc(C(=O)COC(=O)CNC(=O)c2cccs2)cc1	Avidin bead fluor 78
C/C(CC(=O)Nc1cc(Cl)ccc1Cl)=N\NC(=O)c1ccccc1Br	none
O=C(c1ccccc1)c1cc(Cl)ccc1N1C(=O)C=CC1=O	none
O=C(NC(=O)c1ccccc1)OCCN1C(=O)c2ccccc2C1=O	none
COc1ccc(CCCc2nnc(SCC(=O)Nc3nc(C)cs3)n2C)cc1	none
CC1(C)Cc2c(sc3nnn(CC(=O)Nc4ccccc4)c(=O)c23)CO1	RGS7-Gao reg inconclusive, Avidin bead fluor 92 (no result: GSH bead fluor)
CCOC(=O)/C(=N/Nc1ccc(C)cc1)S(=O)(=O)c1ccc(Cl)cc1	none
O=C(Cn1nnc2ccccc21)N1CCCCC1	none
Cc1cc(C(=O)NCC(=O)OC(C(=O)Nc2cc(C(F)(F)F)ccc2Cl)c2ccccc2)ccc1[N+](=O)[O-] (configuration not stated)	GSH bead fluor 257
CC1=CC=CN2CC(O)CN=C12 (configuration not stated)	none
CC(C)N(CC(N)=O)C(=O)c1sc2cc(F)ccc2c1Cl	none
COc1ccc(/C=N/NC(=O)CNc2ccc(Br)cc2)c(C(=O)O)c1OC	none
Cc1ccc(-c2nn3cnnc3c3ccccc23)cc1	none
